Measurements from publication PMC5540273 (PLoS ONE, 2017).
Several values for one entry are separate records, joined by “and”; a condition that tells them apart may be missing. Equal entries are not always repeated. Where two headings read alike, the source gives them in different places.

Assays:
Details in all cases: concentration: 1 μM, replicates: in singlicate, n = 1
[1] = system: T1, MEK1
T1 construct: gene MAP2K1

[2] = system: T2, MEK2
T2 construct: gene MAP2K2

[3] = system: T3, MEK3
T3 construct: gene MAP2K3

[4] = system: T4, MEK4
T4 construct: gene MAP2K4

[5] = system: T5, MEK5
T5 construct: gene MAP2K5

[6] = system: T6, MEK6
T6 construct: gene MAP2K6

[7] = system: MELK
[8] = system: MERTK
[9] = system: MET
[10] = system: T7, MINK
T7 construct: gene MINK1
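Also: KINOMEscan kinase panel screen.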

| Compound | %Inh ([1]; 1 µM) | %Inh ([2]; 1 µM) | %Inh ([3]; 1 µM) | %Inh ([4]; 1 µM) | %Inh ([5]; 1 µM) | %Inh ([6]; 1 µM) | %Inh ([7]; 1 µM) | %Inh ([8]; 1 µM) | %Inh ([9]; 1 µM) | %Inh ([10]; 1 µM) | %Inh [1] | %Inh [2] | %Inh [3] | %Inh [4] | %Inh [5] | %Inh [6] | %Inh [7] | %Inh [8] | %Inh [9] | %Inh [10] |
| --- | --- | --- | --- | --- | --- | --- | --- | --- | --- | --- | --- | --- | --- | --- | --- | --- | --- | --- | --- | --- |
| Cl.Cl.Cl.Fc1ccc(-c2ncn(C3CCNCC3)c2-c2ccnc(Nc3ccccc3)n2)cc1 [SB-238039] | 36% and 3% | 58% and 26% | 45% and 44% | 31% and 6% | 47% and 18% | 59% and 42% | 51% and 31% | 15% and 0% | 8% and 0% | 89% and 88% | – | – | – | – | – | – | – | – | – | – |
| O=C1NC(=O)C(N2CCc3ccccc32)=C1c1cccc(Cl)c1 [SB-408010] | – | – | – | – | – | – | – | – | – | – | 0% | 0% | 0% | 0% | 0% | 0% | 0% | 0% | 0% | 0% |
| CC(C)Oc1ccc2c(-c3ccnc(Nc4ccc(N5CCN(C)CC5)cc4)n3)cnn2n1 [GW696155] | – | – | – | – | – | – | – | – | – | – | 25% | 43% | 43% | 50% | 82% | 53% | 71% | 10% | 0% | 65% |
| NCC(NC(=O)c1cc(-c2cn[nH]c2)c(-c2ccnc3[nH]ccc23)s1)c1ccccc1.O=C(O)C(F)(F)F.O=C(O)C(F)(F)F (centres unmarked) [GSK1325775] | – | – | – | – | – | – | – | – | – | – | 0% | 11% | 82% | 35% | 80% | 24% | 38% | 0% | 0% | 59% |
| c1ccc(-c2cc(-c3c[nH]nc3-c3ccccn3)ccn2)cc1 [GW576604] | – | – | – | – | – | – | – | – | – | – | 0% | 0% | 0% | 16% | 41% | 0% | 1% | 0% | 13% | 71% |
